This passage reports binding signal results from article PMC7862700, “An all-to-all approach to the identification of sequence-specific readers for epigenetic DNA modifications on cytosine”.

What all share (test): DAPPL (digital affinity profiling via proximity ligation, sequencing); 10 mM Tris-HCl pH 7.5, 50 mM NaCl, 1 mM DTT, 4% glycerol, room temperature, 30 min; GST-TFs on glutathione beads, 16-mer random dsDNA library, 0.1% formaldehyde crosslink after washing; high values mean tight binding
The target of test [1] is T1, FEV (Homo sapiens, UniProt Q99581 1-238).
T1 sequence: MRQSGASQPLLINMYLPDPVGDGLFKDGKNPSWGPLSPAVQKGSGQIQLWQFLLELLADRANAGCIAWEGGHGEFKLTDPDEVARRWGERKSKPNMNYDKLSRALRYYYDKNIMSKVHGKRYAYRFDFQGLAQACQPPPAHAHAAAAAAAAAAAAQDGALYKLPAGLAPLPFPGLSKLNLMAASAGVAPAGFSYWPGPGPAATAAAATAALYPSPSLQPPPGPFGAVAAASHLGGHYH
Particulars: protein: recombinant; tags: N-terminal GST; dsDNA, one strand shown. Put shortly: (§1)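 Human transcription factors were made in yeast as GST fusions, captured on glutathione beads and barcoded with DNA. With a tag-only sample included, the pool was incubated with 200 nmole of a random double-stranded 16-mer DNA library in Tris/NaCl/DTT/glycerol buffer at room temperature for 30 min, then crosslinked with 0.1% formaldehyde after washing, ligated by proximity, amplified and sequenced. For binding signal, each hexamer's read frequency for a factor is divided by its frequency for the tag-only sample.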

In test [2] the target is ETV5 (Homo sapiens, UniProt P41161 1-510). Conditions: protein: recombinant; tags: N-terminal GST; dsDNA, one strand shown. Put shortly:
as §1

The target in test [3] is HSF1 (Homo sapiens, UniProt Q00613 1-529). Conditions: protein: recombinant; tags: N-terminal GST; chain copies: 3; dsDNA, one strand shown. An outline of the steps: as §1
Test [4] deals with T2, SPIC (Homo sapiens, UniProt Q8N5J4 1-248).
T2 sequence: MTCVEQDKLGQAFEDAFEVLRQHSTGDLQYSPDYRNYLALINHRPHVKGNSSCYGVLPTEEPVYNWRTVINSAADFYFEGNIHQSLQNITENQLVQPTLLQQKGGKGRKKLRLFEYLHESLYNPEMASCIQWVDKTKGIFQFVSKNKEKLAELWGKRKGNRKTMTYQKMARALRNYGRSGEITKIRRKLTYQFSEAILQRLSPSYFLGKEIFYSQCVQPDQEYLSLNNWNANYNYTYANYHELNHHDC
Particulars: protein: recombinant; tags: N-terminal GST; dsDNA, one strand shown. Put shortly:
as §1

The target of test [5] is ELF4 (Homo sapiens, UniProt Q99607 1-663). Particulars: protein: recombinant; tags: N-terminal GST; dsDNA, one strand shown. Put shortly:
as §1

Test [6] has as its target T3, ELK4 (Homo sapiens, UniProt P28324-2 1-405).
T3 sequence: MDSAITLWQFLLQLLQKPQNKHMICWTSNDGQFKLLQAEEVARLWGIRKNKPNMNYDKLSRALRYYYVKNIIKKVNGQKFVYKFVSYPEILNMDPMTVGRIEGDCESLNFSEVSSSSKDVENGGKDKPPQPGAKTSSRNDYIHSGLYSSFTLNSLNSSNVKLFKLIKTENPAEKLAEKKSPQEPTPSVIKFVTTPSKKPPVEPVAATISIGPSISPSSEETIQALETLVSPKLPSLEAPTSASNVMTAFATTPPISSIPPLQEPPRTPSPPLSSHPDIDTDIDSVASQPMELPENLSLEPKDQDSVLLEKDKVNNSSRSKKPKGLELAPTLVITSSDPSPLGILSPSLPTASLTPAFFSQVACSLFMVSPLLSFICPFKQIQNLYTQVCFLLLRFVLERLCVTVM
Particulars: protein: recombinant; tags: N-terminal GST; dsDNA, one strand shown. An outline of the steps: as §1

Test [7] has as its target T4, ETV2 (Homo sapiens, UniProt O00321 1-342).
T4 sequence: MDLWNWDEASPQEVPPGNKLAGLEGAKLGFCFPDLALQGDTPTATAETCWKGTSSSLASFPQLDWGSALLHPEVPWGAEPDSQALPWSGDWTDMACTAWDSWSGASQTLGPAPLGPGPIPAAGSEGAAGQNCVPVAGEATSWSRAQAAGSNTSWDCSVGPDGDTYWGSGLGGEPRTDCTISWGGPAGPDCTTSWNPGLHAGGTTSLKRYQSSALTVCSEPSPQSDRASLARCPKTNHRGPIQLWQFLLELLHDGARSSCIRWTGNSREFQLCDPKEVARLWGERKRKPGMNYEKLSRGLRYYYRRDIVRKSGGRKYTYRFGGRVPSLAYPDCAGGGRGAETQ
Particulars: protein: recombinant; tags: N-terminal GST; dsDNA, one strand shown. An outline of the steps: as §1

For test [8], the target named is T5, ELF3 (Homo sapiens, UniProt P78545 1-371).
T5 sequence: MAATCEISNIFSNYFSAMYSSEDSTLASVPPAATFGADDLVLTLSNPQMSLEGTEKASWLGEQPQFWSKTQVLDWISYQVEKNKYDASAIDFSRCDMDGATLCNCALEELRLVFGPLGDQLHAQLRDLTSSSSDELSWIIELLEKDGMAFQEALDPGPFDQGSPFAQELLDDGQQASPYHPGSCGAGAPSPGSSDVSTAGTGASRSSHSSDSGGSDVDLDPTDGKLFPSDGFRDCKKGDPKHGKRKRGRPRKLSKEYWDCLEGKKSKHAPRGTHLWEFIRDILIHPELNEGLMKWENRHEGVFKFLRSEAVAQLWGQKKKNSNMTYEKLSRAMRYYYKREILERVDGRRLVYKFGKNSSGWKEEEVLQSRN
Particulars: protein: recombinant; tags: N-terminal GST; dsDNA, one strand shown. An outline of the steps: as §1

Test [9] has as its target CRX (Homo sapiens, UniProt O43186 1-299). Conditions: protein: recombinant; tags: N-terminal GST; dsDNA, one strand shown. An outline of the steps:
as §1

Test [10] has as its target ETV1 (Homo sapiens, UniProt P50549 1-477). Conditions: protein: recombinant; tags: N-terminal GST; dsDNA, one strand shown. Put shortly:
as §1

Test [11] addresses T6, ERF (Homo sapiens, UniProt P50548 1-548).
T6 sequence: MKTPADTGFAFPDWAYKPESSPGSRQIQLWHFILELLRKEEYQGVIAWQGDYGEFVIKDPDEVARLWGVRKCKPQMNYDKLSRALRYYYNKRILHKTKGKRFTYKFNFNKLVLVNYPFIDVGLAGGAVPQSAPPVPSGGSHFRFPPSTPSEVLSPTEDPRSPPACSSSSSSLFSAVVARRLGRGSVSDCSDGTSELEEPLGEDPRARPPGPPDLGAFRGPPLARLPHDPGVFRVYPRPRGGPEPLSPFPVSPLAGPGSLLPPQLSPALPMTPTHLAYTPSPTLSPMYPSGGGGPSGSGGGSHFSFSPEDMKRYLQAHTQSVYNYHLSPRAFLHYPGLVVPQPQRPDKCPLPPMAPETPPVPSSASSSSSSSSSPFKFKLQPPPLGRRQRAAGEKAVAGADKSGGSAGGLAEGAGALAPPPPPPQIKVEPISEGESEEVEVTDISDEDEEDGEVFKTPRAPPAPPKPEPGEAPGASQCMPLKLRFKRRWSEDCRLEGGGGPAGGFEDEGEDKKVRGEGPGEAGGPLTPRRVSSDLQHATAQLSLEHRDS
Particulars: protein: recombinant; tags: N-terminal GST; dsDNA, one strand shown. Put shortly:
as §1

Test [12] deals with T7, ETV3L (Homo sapiens, UniProt Q6ZN32 1-361).
T7 sequence: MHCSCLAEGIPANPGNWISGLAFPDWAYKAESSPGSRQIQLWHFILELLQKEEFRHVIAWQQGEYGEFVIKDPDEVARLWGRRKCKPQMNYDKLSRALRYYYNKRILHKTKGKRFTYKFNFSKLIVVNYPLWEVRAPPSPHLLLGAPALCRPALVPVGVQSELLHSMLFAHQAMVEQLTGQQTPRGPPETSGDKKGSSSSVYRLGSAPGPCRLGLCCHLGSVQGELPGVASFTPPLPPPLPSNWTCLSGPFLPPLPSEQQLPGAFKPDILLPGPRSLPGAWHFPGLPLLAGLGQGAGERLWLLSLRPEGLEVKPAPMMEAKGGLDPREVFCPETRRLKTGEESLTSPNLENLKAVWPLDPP
Particulars: protein: recombinant; tags: N-terminal GST; dsDNA, one strand shown. An outline of the steps: as §1

Test [13] addresses T8, ETS2 (Homo sapiens, UniProt P15036 1-469).
T8 sequence: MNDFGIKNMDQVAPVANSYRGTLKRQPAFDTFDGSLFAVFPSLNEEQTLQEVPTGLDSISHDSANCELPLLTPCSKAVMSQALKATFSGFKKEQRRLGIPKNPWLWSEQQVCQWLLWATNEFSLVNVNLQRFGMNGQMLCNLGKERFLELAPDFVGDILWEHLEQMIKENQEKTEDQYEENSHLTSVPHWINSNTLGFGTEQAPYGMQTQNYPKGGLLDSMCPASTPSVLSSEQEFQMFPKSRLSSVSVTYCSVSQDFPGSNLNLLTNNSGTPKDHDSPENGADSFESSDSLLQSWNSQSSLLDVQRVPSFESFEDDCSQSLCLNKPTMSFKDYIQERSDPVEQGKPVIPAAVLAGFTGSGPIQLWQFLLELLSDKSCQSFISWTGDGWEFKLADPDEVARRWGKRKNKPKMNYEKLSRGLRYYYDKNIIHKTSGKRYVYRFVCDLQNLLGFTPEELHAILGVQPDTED
Particulars: protein: recombinant; tags: N-terminal GST; dsDNA, one strand shown. An outline of the steps: as §1

The target in test [14] is T9, SPDEF (Homo sapiens, UniProt O95238 1-335).
T9 sequence: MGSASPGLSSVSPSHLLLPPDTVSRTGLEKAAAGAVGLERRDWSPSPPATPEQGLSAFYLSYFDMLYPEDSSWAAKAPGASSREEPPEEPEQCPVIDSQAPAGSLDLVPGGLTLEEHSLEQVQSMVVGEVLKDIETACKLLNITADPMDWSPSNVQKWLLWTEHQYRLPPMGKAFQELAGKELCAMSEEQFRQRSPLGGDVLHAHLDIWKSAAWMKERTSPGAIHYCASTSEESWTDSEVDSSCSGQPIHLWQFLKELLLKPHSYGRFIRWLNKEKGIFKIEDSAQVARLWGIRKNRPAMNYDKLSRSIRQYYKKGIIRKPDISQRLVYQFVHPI
Particulars: protein: recombinant; tags: N-terminal GST; dsDNA, one strand shown. Put shortly:
as §1

Test [15] addresses T10, ETV7 (Homo sapiens, UniProt Q9Y603 1-341).
T10 sequence: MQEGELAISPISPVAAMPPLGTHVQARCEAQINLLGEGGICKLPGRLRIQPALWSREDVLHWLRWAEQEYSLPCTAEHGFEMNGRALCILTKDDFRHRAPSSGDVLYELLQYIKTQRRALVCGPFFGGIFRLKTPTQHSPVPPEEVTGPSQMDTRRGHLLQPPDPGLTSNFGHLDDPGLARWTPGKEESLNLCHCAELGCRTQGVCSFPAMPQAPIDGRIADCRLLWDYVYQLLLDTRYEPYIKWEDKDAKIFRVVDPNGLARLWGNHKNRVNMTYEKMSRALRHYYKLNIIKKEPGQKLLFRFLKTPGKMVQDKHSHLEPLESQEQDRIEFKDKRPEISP
Particulars: protein: recombinant; tags: N-terminal GST; dsDNA, one strand shown. An outline of the steps:
as §1

The target of test [16] is T11, ELF5 (Homo sapiens, UniProt Q9UKW6-2 1-255).
T11 sequence: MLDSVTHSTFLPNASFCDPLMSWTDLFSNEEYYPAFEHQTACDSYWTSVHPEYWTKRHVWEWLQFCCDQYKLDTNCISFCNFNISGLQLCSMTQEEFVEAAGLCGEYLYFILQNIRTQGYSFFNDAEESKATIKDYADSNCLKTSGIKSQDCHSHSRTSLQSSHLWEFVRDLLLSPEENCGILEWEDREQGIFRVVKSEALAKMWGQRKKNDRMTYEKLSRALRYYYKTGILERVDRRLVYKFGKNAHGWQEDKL
Particulars: protein: recombinant; tags: N-terminal GST; dsDNA, one strand shown. Put shortly: as §1

In test [17] the target is T12, ETV3 (Homo sapiens, UniProt P41162-2 1-143).
T12 sequence: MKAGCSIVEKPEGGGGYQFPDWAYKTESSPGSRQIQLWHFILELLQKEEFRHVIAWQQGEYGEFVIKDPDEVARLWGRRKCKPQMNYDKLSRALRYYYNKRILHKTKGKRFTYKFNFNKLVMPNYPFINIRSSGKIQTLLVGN
Particulars: protein: recombinant; tags: N-terminal GST; dsDNA, one strand shown. Put shortly: as §1

The target in test [18] is ETV6 (Homo sapiens, UniProt P41212 1-452). Particulars: protein: recombinant; tags: N-terminal GST; dsDNA, one strand shown. An outline of the steps:
as §1

Sequence of ETV1 (P50549 whole entry): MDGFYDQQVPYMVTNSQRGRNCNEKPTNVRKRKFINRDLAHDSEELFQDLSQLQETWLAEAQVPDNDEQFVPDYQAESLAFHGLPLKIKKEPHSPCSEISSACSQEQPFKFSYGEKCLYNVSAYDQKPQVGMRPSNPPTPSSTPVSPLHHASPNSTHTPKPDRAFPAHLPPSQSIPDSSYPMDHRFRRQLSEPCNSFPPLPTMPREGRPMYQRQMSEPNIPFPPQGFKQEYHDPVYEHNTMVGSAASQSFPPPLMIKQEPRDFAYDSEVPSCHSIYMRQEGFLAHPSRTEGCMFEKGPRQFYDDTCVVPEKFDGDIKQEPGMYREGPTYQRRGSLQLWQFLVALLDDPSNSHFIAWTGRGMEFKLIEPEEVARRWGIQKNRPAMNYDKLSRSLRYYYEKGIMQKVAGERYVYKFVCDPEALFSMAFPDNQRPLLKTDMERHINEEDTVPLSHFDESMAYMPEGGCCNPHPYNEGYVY
Sequence of CRX (O43186 whole entry): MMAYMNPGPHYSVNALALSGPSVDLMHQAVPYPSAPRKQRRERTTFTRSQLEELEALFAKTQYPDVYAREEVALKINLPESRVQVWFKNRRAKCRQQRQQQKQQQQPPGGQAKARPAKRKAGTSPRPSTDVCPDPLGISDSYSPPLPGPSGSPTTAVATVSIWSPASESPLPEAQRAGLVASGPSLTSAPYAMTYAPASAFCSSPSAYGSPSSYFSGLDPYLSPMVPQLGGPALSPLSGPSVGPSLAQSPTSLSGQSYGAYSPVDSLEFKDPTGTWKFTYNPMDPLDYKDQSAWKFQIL
Sequence of ETV6 (P41212 whole entry): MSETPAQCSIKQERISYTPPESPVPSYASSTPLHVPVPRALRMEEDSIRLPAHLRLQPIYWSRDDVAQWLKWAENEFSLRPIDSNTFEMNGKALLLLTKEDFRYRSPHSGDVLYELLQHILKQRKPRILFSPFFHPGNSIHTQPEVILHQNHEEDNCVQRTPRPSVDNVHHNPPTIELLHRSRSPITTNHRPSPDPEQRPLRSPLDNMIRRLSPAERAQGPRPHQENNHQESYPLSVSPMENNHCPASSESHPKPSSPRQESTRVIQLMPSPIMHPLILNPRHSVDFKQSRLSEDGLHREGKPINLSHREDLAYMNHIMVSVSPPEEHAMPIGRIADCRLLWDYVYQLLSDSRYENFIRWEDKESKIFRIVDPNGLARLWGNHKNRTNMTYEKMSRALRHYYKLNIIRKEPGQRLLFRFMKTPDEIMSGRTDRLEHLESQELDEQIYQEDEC
Sequence of HSF1 (Q00613 whole entry): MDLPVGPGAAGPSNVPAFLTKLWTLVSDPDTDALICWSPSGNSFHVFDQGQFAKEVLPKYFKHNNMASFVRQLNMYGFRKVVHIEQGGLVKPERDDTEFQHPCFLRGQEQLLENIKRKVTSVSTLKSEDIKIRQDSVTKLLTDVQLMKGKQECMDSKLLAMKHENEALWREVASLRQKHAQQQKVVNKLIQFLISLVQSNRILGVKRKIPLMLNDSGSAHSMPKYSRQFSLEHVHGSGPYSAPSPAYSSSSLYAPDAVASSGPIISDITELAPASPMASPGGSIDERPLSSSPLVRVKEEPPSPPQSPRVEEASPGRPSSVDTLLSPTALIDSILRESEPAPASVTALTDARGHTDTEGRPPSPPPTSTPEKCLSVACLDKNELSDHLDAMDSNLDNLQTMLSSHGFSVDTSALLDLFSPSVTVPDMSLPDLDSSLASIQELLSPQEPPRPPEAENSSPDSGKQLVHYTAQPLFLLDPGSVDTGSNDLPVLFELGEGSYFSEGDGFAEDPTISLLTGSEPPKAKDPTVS
Sequence of ETV5 (P41161 whole entry): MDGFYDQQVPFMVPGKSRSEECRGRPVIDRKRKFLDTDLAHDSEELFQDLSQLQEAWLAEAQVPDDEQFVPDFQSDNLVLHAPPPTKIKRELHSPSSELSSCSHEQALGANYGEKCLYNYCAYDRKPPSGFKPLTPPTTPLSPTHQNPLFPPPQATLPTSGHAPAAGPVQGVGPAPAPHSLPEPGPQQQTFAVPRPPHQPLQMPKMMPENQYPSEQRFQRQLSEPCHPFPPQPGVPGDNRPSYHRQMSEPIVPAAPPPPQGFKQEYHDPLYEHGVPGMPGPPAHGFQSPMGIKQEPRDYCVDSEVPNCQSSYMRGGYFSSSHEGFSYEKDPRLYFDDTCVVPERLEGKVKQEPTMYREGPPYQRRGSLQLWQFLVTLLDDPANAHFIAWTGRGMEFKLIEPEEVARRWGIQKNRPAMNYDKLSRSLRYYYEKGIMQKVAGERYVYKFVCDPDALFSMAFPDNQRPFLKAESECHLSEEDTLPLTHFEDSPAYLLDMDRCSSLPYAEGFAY
Sequence of ELF4 (Q99607 whole entry): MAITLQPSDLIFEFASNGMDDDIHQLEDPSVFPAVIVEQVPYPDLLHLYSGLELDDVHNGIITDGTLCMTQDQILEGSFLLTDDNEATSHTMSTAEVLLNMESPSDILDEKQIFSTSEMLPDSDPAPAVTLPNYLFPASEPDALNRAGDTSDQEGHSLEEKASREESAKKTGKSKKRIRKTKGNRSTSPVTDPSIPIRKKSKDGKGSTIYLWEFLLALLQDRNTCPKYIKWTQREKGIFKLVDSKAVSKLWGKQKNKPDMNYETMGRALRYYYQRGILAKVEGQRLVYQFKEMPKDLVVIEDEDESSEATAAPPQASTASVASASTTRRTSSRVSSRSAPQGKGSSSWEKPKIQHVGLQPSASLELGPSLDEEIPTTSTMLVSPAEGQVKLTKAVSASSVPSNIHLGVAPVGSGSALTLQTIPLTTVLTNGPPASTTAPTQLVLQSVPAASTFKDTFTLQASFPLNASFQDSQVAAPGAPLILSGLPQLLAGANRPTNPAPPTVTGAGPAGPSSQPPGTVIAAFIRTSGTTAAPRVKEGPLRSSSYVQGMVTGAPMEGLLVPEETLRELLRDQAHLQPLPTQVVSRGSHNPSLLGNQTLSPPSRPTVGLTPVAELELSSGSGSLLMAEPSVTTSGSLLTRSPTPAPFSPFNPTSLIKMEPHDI

Take CTACTC: the binding signal in test [1] was 1.37 fold enrichment (6-mer frequency, TF over GST control); in [2], 1.35 fold enrichment (6-mer frequency, TF over GST control); in test [3], 1.32 fold enrichment (6-mer frequency, TF over GST control); in test [4], 1.21 fold enrichment (6-mer frequency, TF over GST control); in test [5] it was 1.37 fold enrichment (6-mer frequency, TF over GST control); in [6], 1.41 fold enrichment (6-mer frequency, TF over GST control). For the same sequence, the binding signal in test [7] is 1.38 fold enrichment (6-mer frequency, TF over GST control); in test [8] it was 1.32 fold enrichment (6-mer frequency, TF over GST control); in [9], 1.28 fold enrichment (6-mer frequency, TF over GST control); in [10], 1.32 fold enrichment (6-mer frequency, TF over GST control); in test [11] it was 1.48 fold enrichment (6-mer frequency, TF over GST control); in test [12] it was 1.45 fold enrichment (6-mer frequency, TF over GST control). Moreover, the binding signal in test [13] is 1.34 fold enrichment (6-mer frequency, TF over GST control); in [14], 1.29 fold enrichment (6-mer frequency, TF over GST control); in [15] it was 1.13 fold enrichment (6-mer frequency, TF over GST control); in test [16] it was 1.29 fold enrichment (6-mer frequency, TF over GST control); in [17], 1.25 fold enrichment (6-mer frequency, TF over GST control); in test [18], 1.3 fold enrichment (6-mer frequency, TF over GST control).
